SMILES strings stand for the structures.

The test system of assay [1] is Vero E6 infected with SARS-CoV-2. Description: morphology score (similarity to uninfected cells); higher = more like uninfected cells. As to conditions: 24 h.
The test system is the same in assay [2]. As to the kind of experiment: SARS-CoV-2 infection rate relative to infected DMSO; higher = more infection, active = 60 or less. Particulars: 24 h.

On to `Cc1c(N(C)C)c(=O)n(-c2ccccc2)n1C` [amidopyrine] (10 µM), for which the morphology score in assay [1] was -0.0419. Also, in assay [2], the SARS-CoV-2 infection rate is 110% (inactive).

`CN1C(=O)c2c(nn(Cc3ccc(-c4cccc(F)n4)cc3)c2Nc2ccccc2)N2C1=N[C@@H]1CCC[C@@H]12` (10 µM) registered a morphology score in assay [1] of 0.38. In addition, the SARS-CoV-2 infection rate in assay [2] was 105% (inactive).

`CN(Cc1ccc(C(C)(C)C)cc1)Cc1cccc2ccccc12` [butenafine] (10 µM) registered a morphology score in assay [1] of 0.502. Besides, the SARS-CoV-2 infection rate in assay [2] is 71% (inactive).

In assay [1], `COc1cc2c(cc1OC)[C@@]13CCN4CC5=CCO[C@H]6CC(=O)N2[C@H]1[C@H]6[C@H]5C[C@H]43` [brucine] (10 µM) yielded a morphology score of 0.0385. Moreover, the SARS-CoV-2 infection rate in assay [2] was 105% (inactive).

With `CN(C(=O)CCCOc1ccc2[nH]c(=O)ccc2c1)C1CCCCC1` [cilostamide] (10 µM), in assay [1], the morphology score was -0.131. The SARS-CoV-2 infection rate in assay [2] is 103% (inactive).

Compound `O=P(O)(O)C(O)(Cc1cccnc1)P(=O)(O)O` [risedronate] (10 µM) registered a morphology score in assay [1] of 0.123. Also, the SARS-CoV-2 infection rate in assay [2] was 89% (inactive).

`C=CC[N+]1([C@H]2C[C@H]3[C@@H]4CC[C@H]5C[C@H](O)[C@@H](N6CCOCC6)C[C@]5(C)[C@H]4CC[C@]3(C)[C@H]2OC(C)=O)CCCC1` (10 µM) returned a morphology score in assay [1] of 0.061. The SARS-CoV-2 infection rate in assay [2] was 110% (inactive).

Regarding `O=C(O)c1cc(O)c2c(c1)[C@H]([C@H]1c3cc(C(=O)O)cc(O)c3C(=O)c3c(O[C@@H]4O[C@H](CO)[C@@H](O)[C@H](O)[C@H]4O)cccc31)c1cccc(O[C@@H]3O[C@H](CO)[C@@H](O)[C@H](O)[C@H]3O)c1C2=O` [sennoside-A] (10 µM), the morphology score in assay [1] was -0.287. The SARS-CoV-2 infection rate in assay [2] was 113% (inactive).

As for `CCCCN(CCCC)CCCOC(=O)c1ccc(N)cc1` [butacaine] (10 µM), the morphology score in assay [1] turned out to be 0.206. Moreover, in assay [2], the SARS-CoV-2 infection rate was 100% (inactive).

`CN1CCN(Cc2ccc(-c3cnc4[nH]cc(-c5ccc6[nH]ccc6c5)c4c3)cc2)CC1` (0.833333 µM) showed a morphology score in assay [1] of 0.84. The SARS-CoV-2 infection rate in assay [2] is 61% (inactive).

`O=C1c2ccccc2C(Cc2ccncc2)(Cc2ccncc2)c2ccccc21` (10 µM) displayed a morphology score in assay [1] of -0.0398. Moreover, the SARS-CoV-2 infection rate in assay [2] was 98% (inactive).

Compound `CCCC[C@H]1C(=O)N(c2ccccc2)N(c2ccc(O)cc2)C1=O` [oxyphenbutazone] (0.833333 µM) returned a morphology score in assay [1] of 0.131. The SARS-CoV-2 infection rate in assay [2] was 102% (inactive).

`O=P(O)(O)C(O)(Cc1cnc2ccccn12)P(=O)(O)O` [minodronic-acid] (10 µM) showed a morphology score in assay [1] of -0.0261. Also, the SARS-CoV-2 infection rate in assay [2] is 108% (inactive).

With `O=c1cc(-c2cccc3c2Sc2ccccc2S3)oc(N2CCOCC2)c1` (10 µM), the morphology score in assay [1] was found to be 0.284. Moreover, in assay [2], the SARS-CoV-2 infection rate is 83% (inactive).

Compound `CC(=O)N1CCN(c2ccc(OC[C@@H]3CO[C@@](Cn4ccnc4)(c4ccc(Cl)cc4Cl)O3)cc2)CC1` (racemic) [ketoconazole] (10 µM) had a morphology score in assay [1] of 0.0784. Moreover, the SARS-CoV-2 infection rate in assay [2] is 108% (inactive).

Consider `COc1ccc2cccc(N3CCN(CCNC(=O)c4ccc(F)cc4)CC3)c2c1` (10 µM), for which, in assay [1], the morphology score stood at 0.241. Moreover, the SARS-CoV-2 infection rate in assay [2] was 103% (inactive).

With `CC(=O)N[C@H]1[C@H]([C@H](O)[C@H](O)CO)OC(C(=O)O)=C[C@@H]1NC(=N)N` [zanamivir] (10 µM), in assay [1], the morphology score is 0.113. Besides, in assay [2], the SARS-CoV-2 infection rate is 108% (inactive).

Regarding `Cc1nc(NC(=O)N2CCC[C@H]2C(N)=O)sc1-c1ccnc(C(C)(C)C(F)(F)F)c1` [alpelisib] (10 µM), the morphology score in assay [1] was 0.0577. In addition, the SARS-CoV-2 infection rate in assay [2] is 113% (inactive).

In turn, `Cc1ccc(C(=O)NCCCCCC(=O)Nc2ccccc2N)cc1` (0.833333 µM) gave a morphology score in assay [1] of -0.0541. Also, in assay [2], the SARS-CoV-2 infection rate was 120% (inactive).

The compound `CC[C@H](CC[C@@H](C)[C@H]1CC[C@H]2[C@@H]3CC=C4C[C@@H](O)CC[C@]4(C)[C@H]3CC[C@]12C)C(C)C` [beta-Sitosterol] (10 µM) came in with a morphology score in assay [1] of 0.119. The SARS-CoV-2 infection rate in assay [2] is 99% (inactive).

With `CCOC(=O)/C=C(C)/C=C/C=C(C)/C=C/c1c(C)cc(OC)c(C)c1C` [etretinate] (10 µM), the morphology score in assay [1] was -0.112. Moreover, the SARS-CoV-2 infection rate in assay [2] was 92.5% (inactive).

On to `COc1ccc(CNC(=O)c2sc3nc(C)cc(C)c3c2N)cc1` (10 µM), for which the morphology score in assay [1] is -0.0124. Moreover, in assay [2], the SARS-CoV-2 infection rate is 104% (inactive).

In assay [1], `CC(C)[C@@H](CN1CC[C@@](C)(c2cccc(O)c2)[C@@H](C)C1)NC(=O)[C@H]1Cc2ccc(O)cc2CN1` (10 µM) registered a morphology score of -0.0336. For the same compound, the SARS-CoV-2 infection rate in assay [2] is 99.5% (inactive).

The compound `O=c1cc(N2CCOCC2)oc2c(-c3cccc4c3sc3ccccc34)cccc12` (0.833333 µM) came in with a morphology score in assay [1] of 0.352. Further, the SARS-CoV-2 infection rate in assay [2] was 68% (inactive).

Turning to `COc1ccccc1N1CCN(CC(O)COc2cc(OC)c(OC)c(OC)c2)CC1` (stereo not given) [enciprazine] (10 µM), the morphology score in assay [1] was 0.0687. Also, the SARS-CoV-2 infection rate in assay [2] was 110% (inactive).

In assay [1], `NNC(=O)CN1C(=O)CN=C(c2ccccc2)c2cc(Br)ccc21` [gidazepam] (10 µM) came in with a morphology score of 0.101. In addition, the SARS-CoV-2 infection rate in assay [2] was 100% (inactive).

For the compound `Cc1cc(C)cc(NC(=O)Cc2ccc(OC(C)(C)C(=O)O)cc2)c1` [efaproxiral] (10 µM), the morphology score in assay [1] was -0.103. The SARS-CoV-2 infection rate in assay [2] is 107% (inactive).

On to `CN1C2CCC1CC(OC(=O)C(O)c1ccccc1)C2` (stereo not given) [Homatropine Bromide] (10 µM), for which the morphology score in assay [1] came to 0.0164. In addition, the SARS-CoV-2 infection rate in assay [2] is 108% (inactive).

In assay [1], `CC(C)C(=O)SCCCCC[C@H](NC(=O)OC(C)(C)C)C(=O)NC12CC3CC(CC(C3)C1)C2` (10 µM) showed a morphology score of -0.113. In assay [2], the SARS-CoV-2 infection rate is 97% (inactive).

The compound `N#C/C(=C\c1ccc(O)c(O)c1)C(=O)OCCc1cccs1` (10 µM) had a morphology score in assay [1] of -0.0101. Further, the SARS-CoV-2 infection rate in assay [2] is 108% (inactive).
